CHO-K1 Ca PAM – nonselective activator or artifact in parental CHO-K1 calcium assay. ATP EC20, Fluo-8 calcium fluorescence; 0% at ATP EC20, 100% at ATP max. activation, % at 3 µM. 0.02% of 360,000 active;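 active = activation above the run cutoff, the mean activation of all test compounds plus 3 SD, cut at about 40% in these data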;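 note: peak over basal fluorescence ratio in a 140 s read after ATP addition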
M1 PAM – potentiates human M1 receptor response to acetylcholine; activation, % at 3 µM; 0.088% of 360,000 active; CHO-K1 hM1, Fluo-8 calcium fluorescence, ACh EC20; 0% = ACh EC20, 100% = maximal ACh; P11229; AID 588819; in the data active = activation above about 19%, passing the limit was not always enough
Target sequence (P11229 whole entry, looked up): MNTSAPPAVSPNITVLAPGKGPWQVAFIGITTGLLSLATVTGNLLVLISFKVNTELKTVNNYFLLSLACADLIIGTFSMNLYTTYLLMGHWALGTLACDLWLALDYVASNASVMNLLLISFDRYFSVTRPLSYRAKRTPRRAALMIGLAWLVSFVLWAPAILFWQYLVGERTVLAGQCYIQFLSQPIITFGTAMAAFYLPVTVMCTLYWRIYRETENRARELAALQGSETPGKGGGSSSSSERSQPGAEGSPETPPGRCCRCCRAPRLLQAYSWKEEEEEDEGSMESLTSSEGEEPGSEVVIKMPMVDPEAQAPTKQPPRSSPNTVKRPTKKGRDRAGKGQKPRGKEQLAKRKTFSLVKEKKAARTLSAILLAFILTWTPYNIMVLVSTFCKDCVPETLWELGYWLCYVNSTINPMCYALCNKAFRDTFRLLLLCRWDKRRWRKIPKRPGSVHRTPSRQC
M1 antag – blocks human M1 muscarinic receptor | CHO-K1 hM1, Fluo-8 calcium fluorescence, ACh EC80 antagonist | inhibition, % at 3 µM | 1.3% of 360,000 active | AID 588852;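 active = percent inhibition above its own plate's cutoff, namely the mean of that plate's compound wells plus 3 SD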;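 note: peak over basal fluorescence ratio during 140 s after agonist addition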
M1 ag – human M1 muscarinic receptor agonism | P11229 | activation, % at 3 µM | AID 588814 | 0.33% of 360,000 active | CHO-K1 hM1, Fluo-8 calcium fluorescence, agonist mode; 0% DMSO, 100% acetylcholine EC100;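 active = activation above the run's mean compound activation plus 3 SD, cut at about 16% in these data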;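 note: peak over basal fluorescence ratio within a 140 s kinetic read after compound addition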
CHO-K1 Ca antag – counter-screen for M1 antagonists: effect in parental CHO-K1 cells | ATP-induced calcium, Fluo-8 fluorescence | 0.6% of 360,000 active | inhibition, % at 3 µM;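 active = inhibition above a per-plate cutoff, the plate's mean sample inhibition plus 3 SD, cut at about 24% in these data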
CHO-K1 Ca ag – nonselective activator or artifact in parental CHO-K1 cells | Fluo-8 calcium fluorescence; scaled to maximal ATP response, vehicle zero | activation, % at 3 µM | 0.48% of 360,000 active; in the data active = activation above about 15%;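 note: untransfected CHO-K1 host cells lacking M1 receptor as counterscreen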
Numbers stand for hits; i = inactive; + = active, no number. Rows were chosen to be rich in hits. Some 2.3% of all compounds tested hit in one or more screens of this group.

SMILES	CHO-K1 Ca PAM	M1 PAM	M1 antag	M1 ag	CHO-K1 Ca antag	CHO-K1 Ca ag
CCc1nc2ccc(C(=O)NCCc3c[nH]c4ccccc34)cn2c1N(C)CCCc1ccccc1	i	i	i	i	i	i
Cc1cc([N+](=O)[O-])cc2c1NC(=O)C2(O)N1CCCCCC1 (centres undefined)	i	i	i	i	i	15
N#Cc1cccc(C(=O)Nc2cccc(S(=O)(=O)N3CCCC3)c2)c1	i	i	38	i	i	i
COc1cccc(N=Nc2ccc3cccnc3c2O)c1	i	i	31	30	i	38
Cc1cc([N+](=O)[O-])nn1CC(=O)Nc1cc(F)ccc1F	i	i	i	i	i	16
NC(=O)CCN1CCN(Cc2nc(C(c3ccccc3)c3ccccc3)no2)CC1	i	i	29	i	i	i
COc1ccc(/C=N/Nc2nc(-c3cccnc3)nc3ccccc23)cc1OC	i	i	i	i	i	i
COc1cccc(NC(=O)CCCCCn2nnc3ccccc3c2=O)c1	i	i	i	i	i	i
CCc1nnc(NC(=O)CCC(=O)N2CCN(Cc3ccc(F)cc3)CC2)s1	i	i	i	16.0	i	i
COC(=O)c1cccc(NC(=S)Nc2cc(Cl)ccc2OC)c1	i	i	i	i	i	i
CC1(C)CC(=O)c2c(O)cc(OCc3ccc(Br)cc3)cc2O1	i	i	i	i	i	i
Fc1ccc2[nH]c3c(NCc4ccccc4)ncnc3c2c1	i	i	i	i	34	19
COc1ccccc1CNC(=O)c1n[nH]c2ccccc12	i	i	i	i	i	17
COc1ccc(/C=N/NC(=O)c2ccc(CN3C(=O)c4cccc5cccc3c45)cc2)cc1O	i	i	i	23	i	i
C[C@H]1CN([C@@H](C)CO)C(=O)CCCn2nncc2CO[C@@H]1CN(C)S(=O)(=O)c1ccc(-c2ccccc2)cc1	i	i	i	i	i	i
Cc1cc(C(O)c2ncc(-c3cccc4ccccc34)[nH]2)ccc1F (centres undefined)	i	i	i	i	24	i
COc1ccc(SCCN2CC[C@@H](C)CCC2=O)cc1	i	i	i	i	24	i
